# Data as given in PubChem BioAssay (Tox21).
# A number with no mark means an inactive call. Active and inactive are the calls of the source. Calls follow the shape of the dose curve; as a rule, active = well fitted curve in the direction sought with a large enough effect in the repeat runs; inconclusive = weak or mixed curves; inactive = flat fitted curve, though single readings scatter.
# Test: qHTS assay to test for compound auto fluorescence at 590 nm (red) in HepG2 cell free culture (AID 720684)
# Conditions: cell-free medium autofluorescence, red 540/590 nm; series mostly up to 91.3 µM
# From the text: U.S. Tox21 Program National Center for Advancing Translational Sciences [NCATS] NIH Chemical Genomics Center [NCGC] U.S. Environmental Protection Agency [EPA] National Institutes of Environmental Health Sciences [NIEHS] National Toxicology Program [NTP] U.S. Food and Drug Administration [FDA] Tox21 Assay Overview: Compound auto fluorescence often interferes with screening of the compound library against various biological targets and signaling pathways. Some of these compounds may have fluorophoric properties. Such properties may interfere with the assay outputs resulting in false positives and/or negatives. To decrease such complications and ensure the compound activities are relevant in terms of biological response, the Tox21 10K compound library was screened for auto fluorescence. From the fluorophores used as reporter signals in our screening assays, the auto fluorescence equivalencies of compounds against three fluorophores have been evaluated: Triamterene, Fluorescein and Rose Bengal sodium for blue, green and red fluorescence, respectively. The fluorescence intensities were measured using Excitation/Emission wavelengths at 405/460nm, 485/535nm and 540/590nm for blue, green and red labels, respectively. This assay includes the red fluorescence data.
# Tox21 Assay Protocol Summary: 5 uL of culture medium (MEM containing 10% FBS) per well was dispensed into black wall/clear bottom 1536-well plates using a Multidrop Combi Dispenser (ThermoFisher Scientific, Waltham, MA). After 23 nL compound or DMSO vehicle was transferred into assay plate by a pintool work station (Kalypsys, San Diego, CA), fluorescence intensities in the assay plates were measured by an Envision (PerkinElmer, Shelton, CT) plate reader using three labels for measuring blue, green and red fluorescence at […] 460, 535 and 590nm respectively.
# % is scaled to controls: 0 for no effect and ±100 for the full control effect.
Structure (SMILES),outcome,"fluorescence, % of Rose Bengal"
FB(F)F,inactive,
Nc1ccn([C@@H]2O[C@H](CO)[C@@H](O)[C@@H]2O)c(=O)n1,inactive,
C=CCOCC(O)CO (stereo not given),inactive,
Cc1nc2ccc(CN(C)c3ccc(C(=O)N[C@@H](CCC(=O)O)C(=O)O)s3)cc2c(=O)[nH]1,inactive,
CO[C@@]1(NC(=O)CSC[C@@H](N)C(=O)O)C(=O)N2C(C(=O)O)=C(CSc3nnnn3C)CS[C@@H]21,inactive,
CC1=NS(=O)(=O)c2cc(Cl)ccc2N1,inactive,
CC1=NN(c2cc(S(=O)(=O)O)ccc2Cl)C(=O)C1N=Nc1ccccc1 (stereo not given),inactive,
CCNS(=O)(=O)c1ccc(C)cc1,inactive,
O=S(=O)(O)c1cccc2ccccc12,inactive,
CN(C)C(=O)Oc1cccc([N+](C)(C)C)c1,inactive,
CCCCCC(=O)OCCc1ccccc1,inactive,
CCCCCCCCCCOc1cc2c(=O)c(C(=O)OCC)c[nH]c2cc1OCC,inactive,
CC(=O)N1C[C@H](O)C[C@H]1C(=O)O,inactive,
CN1CCC(=C2c3ccccc3CCc3cccnc32)CC1,inactive,
COc1cc(C)nc(-n2nc(C)cc2OC)n1,,-0.183% [at 18.6 µM]
C[N+]1(C)CCCC(OC(=O)C(O)(c2ccccc2)c2ccccc2)C1 (stereo not given),,-0.11% [at 18.6 µM]
c1ccc2sc(SN3CCOCC3)nc2c1,inactive,
CCCCCCCCN1CCCC1=O,inactive,
CC(C(=O)O)c1cccc(Oc2ccccc2)c1 (stereo not given),,0.647% [at 18.6 µM]
CC1=CC(=O)[C@H]2C[C@@H]1C2(C)C,inactive,

Structure (SMILES),outcome,"fluorescence, % of Rose Bengal"
C=CN1CCCCCC1=O,inactive,
CC(=O)OCC(=O)[C@@]1(O)[C@H](C)C[C@H]2[C@@H]3CCC4=CC(=O)C=C[C@]4(C)[C@@]3(F)[C@@H](O)C[C@@]21C,inactive,
CC1=C(C/C=C(\C)CCC[C@H](C)CCC[C@H](C)CCCC(C)C)C(=O)c2ccccc2C1=O,inactive,
O=C1NC(=O)C2CC=CCC12 (stereo not given),inactive,
CCCCc1nc(Cl)c(CO)n1Cc1ccc(-c2ccccc2-c2nn[nH]n2)cc1,inactive,
COCCOC[C@H](CC1(C(=O)NC2CCC(C(=O)O)CC2)CCCC1)C(=O)Oc1ccc2c(c1)CCC2 (stereo not given in full),inactive,
C[N+](C)(C)CCCCCCCCCC[N+](C)(C)C,inactive,
O=C(CO)[C@@H](O)[C@H](O)[C@H](O)CO,inactive,
CCCCCCCCCCCCSC,inactive,
Clc1cc(Cl)c(Cl)nc1Cl,inactive,
Cc1ncc(COP(=O)(O)O)c(C=O)c1O,inactive,
OCCCCCO,inactive,
c1ccc(Cc2ccccc2)cc1,inactive,
CN(C)CCCN(C)CCCN(C)C,inactive,
OCCc1ccccn1,inactive,
Cc1ccccc1N=C(N)N=C(N)N,inactive,
CC[N+](CC)(CC(=O)Nc1c(C)cccc1C)Cc1ccccc1 (tested in a mixture with another compound),inactive,
CCOc1ccccc1OCC,inactive,
NS(=O)(=O)Cc1noc2ccccc12,inactive,
CC(C)[C@H]1CC[C@@H](C)CC1=O,inactive,
